We go through seven compounds from PubChem BioAssay (NCI).

What all share (assay): NCI-60 one-dose screen, 48 h (100 = growth as untreated, 0 = no growth, -100 = all killed)
What all share (conditions): 10 µM unless noted

For test [1], the system named is HCT-15 colon.
Test [2] has as its system HT29 colon.
The test system of test [3] is SNB-75 CNS.
Test [4] relates to SNB-19 CNS.
Test [5] relates to U251 CNS.
The test system of test [6] is PC-3 prostate.
For test [7], the system named is SK-MEL-5 melanoma.
The test system of test [8] is UACC-62 melanoma.
For test [9], the system named is LOX IMVI melanoma.
The subject of test [10] is SK-MEL-28 melanoma.
Test [11] relates to SK-MEL-2 melanoma.
Test [12] has as its system EKVX NSCLC.
The subject of test [13] is SN12C renal.
In test [14] the test system is UO-31 renal.
Test [15] concerns TK-10 renal.
Test [16] relates to ACHN renal.
Test [17] relates to CAKI-1 renal.
Test [18] concerns A498 renal.
The subject of test [19] is CCRF-CEM leukemia.
Test [20] has as its system MOLT-4 leukemia.

The structures appear in SMILES notation. This is part of a sample that, as a whole, favours compounds with a hit. Of some 83,000 tested, about 20% had one in any assay.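 Note: values are percent growth. 100 is the growth of untreated cells, values between 100 and 0 indicate rising inhibition; between -100 and 0 indicates cell death.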 A number with no mark means an inactive call. Calls of active or inactive are those of the source. Rule for the calls: active = growth percent below 10; inactive = the rest.

As to `CN(C)c1ccc2nc3ccc(=[N+](C)C)c([N+](=O)[O-])c-3sc2c1`, the growth in test [1] was 32.1%; in [2], 59%; in test [3] it was 91.6%; in [4], 56.6%; in test [5], 6.01% (active); in test [6] it was 4.48% (active). Besides, the growth in [7] is 19.5%; in [8], 34.1%; in test [9], 4.03% (active); in test [10], 57.8%; in test [11] it was 47.2%; in test [12], 25%. Further, the growth in test [13] was 39.6%; in [14] it was 51.7%; in test [15] it was 71.3%; in test [16], 27.9%; in [17], 43.1%; in test [18], 68.5%. For the same compound, the values for the growth in test [19] and in test [20] were 12.7% and 15.5%, respectively.
Consider `C#Cc1cccc(NC(=O)c2ccc(NC(=O)C=C)cc2)c1`, for which the growth in [1] is 60.9% [8.25 µM]; in test [2], 44% [8.25 µM]; in test [3] it was 39.4% [8.25 µM]; in [4], 84.5% [8.25 µM]; in test [5], 80.6% [8.25 µM]; in test [6], 67.7% [8.25 µM]. Further, the growth was 97.7% [8.25 µM] in [7]; 73.9% [8.25 µM] in test [8]; 79.6% [8.25 µM] in test [9]; 98.2% [8.25 µM] in test [10]; 79.3% [8.25 µM] in test [11]; 102% [8.25 µM] in [12]. The growth in test [13] was 67.5% [8.25 µM]; in test [14], -67.2% [8.25 µM] (active); in test [15] it was 69.9% [8.25 µM]; in test [16], 63.8% [8.25 µM]; in test [17] it was 63.2% [8.25 µM]; in [18], 40.8% [8.25 µM]. The growth was 71.5% [8.25 µM] in test [19] and 76.8% [8.25 µM] in [20].
For `Cc1cc(Cl)ccc1NS(=O)(=O)c1ccc(-c2cnc(C3CC3)o2)cc1`, the growth in test [1] was 14.1%; in test [2], 5.04% (active); in [3], -2.31% (active); in test [4] it was 22.8%; in test [5] it was 24.8%; in test [6], 26.6%. Besides, the growth was 20.4% in test [7]; 26.7% in test [8]; 22.4% in [9]; 49.1% in test [10]; 80.4% in [11]; 32.4% in [12]. Besides, the growth in test [13] was 46.7%; in test [14] it was 45.8%; in [15], 66.9%; in [16], 27.5%; in [17], 43.4%; in [18], -5.2% (active). Besides, the growth in test [19] is 22%; in [20], 2.78% (active).
As for `CN(C)CCNc1nc2ccccc2c2c(=O)c3cc(F)ccc3sc12`, the growth in test [1] is 22.7%; in [2], -3.23% (active); in test [3], 54.9%; in test [4], 55.4%; in [5], 41.4%; in test [6], 40.4%. For the same compound, the growth was 83.5% in [7]; 53.4% in [8]; -64.3% (active) in test [9]; 55.6% in test [10]; 87.3% in [11]; 67.7% in test [12]. Further, the growth is 50.8% in test [13]; 25.2% in test [14]; 55.4% in test [15]; 21.4% in test [16]; 14% in test [17]; 17.6% in [18]. The results for the growth in test [19] and in [20] were 24.4% and -3.39% (active), respectively.
With `CC(C)(C)NC(=O)C(OC(=O)c1cccc(Cl)c1)c1ccc(Cl)cc1` (stereo not given), the growth is 103% in [1]; 87.6% in [2]; 103% in test [3]; 103% in [4]; 94.5% in [5]; 94% in [6]. Further, the growth in test [7] is 98.2%; in [8] it was 104%; in test [9], 94.1%; in test [10] it was 105%; in [11] it was 96.1%; in test [12], 109%. Moreover, the growth in [13] was 101%; in test [14], 90.1%; in test [15], 93.2%; in [16], 107%; in test [17], 99.3%; in test [18] it was 83.1%. The growth in test [19] is 103%; in test [20] it was 107%.
`Cc1cc(=O)oc2cc(OC(=O)CN3CCN(C)CC3)ccc12`: the growth in [1] was 98.9%; in test [2], 104%; in [3] it was 74.5%; in [4], 95.6%; in [5], 105%; in test [6], 95.2%. Also, the growth in [7] was 101%; in test [8], 95.5%; in [9], 97.9%; in test [10], 104%; in test [11] it was 106%; in test [12], 92.5%. For the same compound, the growth is 96.6% in test [13]; 92.8% in test [14]; 109% in [15]; 103% in test [16]; 85.8% in test [17]; 97.2% in test [18]. For the same compound, the growth in test [19] is 98.7%; in [20], 101%.
Turning to `CC(=O)OC[C@H]1OC(Sc2sc(C(=O)c3ccc(Br)cc3)c(N)c2-c2nc3ccccc3s2)[C@H](OC(C)=O)[C@@H](OC(C)=O)[C@H]1OC(C)=O` (stereo not given in full), the growth in test [1] is 99.7%; in [2] it was 106%; in test [3], 74.5%; in test [4], 87.4%; in [5] it was 96.2%; in [6], 70.8%. Also, the growth was 36.3% in test [7]; 60.4% in test [8]; 96.8% in test [9]; 104% in [10]; 112% in test [11]; 80.5% in test [12]. Besides, the growth in [13] was 95.1%; in [14] it was 61.4%; in test [15], 128%; in test [16] it was 90.5%; in [17] it was 67.6%; in [18], 36.1%. The growth in test [19] was 85.5%; in [20], 79.3%.
